# Source: PubChem BioAssay
# PLK1 kinase inh: PLK1 (human) kinase inhibition. P53350. recombinant PLK1 kinase, TR-FRET peptide phosphorylation. inhibition, % at 10 µM. actives 0.53% (n = 97,000). AID 619;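 active = inhibition of 50% or more in the single-concentration screen; inactive = inhibition below 50%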;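 also: 0% = DMSO max control and 100% = H-89 dihydrochloride min control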
# PTPN22 act: increases human PTPN22 phosphatase activity. Q9Y2R2. recombinant LYP, DiFMUP fluorescence; 0 = plate median, 100 = signal doubled. activation, % at 2 µM. actives 0.11% (n = 96,000). AID 697;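 active = activation at 2 µM above a set limit, the mean plus 5 SD, cut at about 37% in these data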
# Target sequence (Q9Y2R2 whole entry, looked up): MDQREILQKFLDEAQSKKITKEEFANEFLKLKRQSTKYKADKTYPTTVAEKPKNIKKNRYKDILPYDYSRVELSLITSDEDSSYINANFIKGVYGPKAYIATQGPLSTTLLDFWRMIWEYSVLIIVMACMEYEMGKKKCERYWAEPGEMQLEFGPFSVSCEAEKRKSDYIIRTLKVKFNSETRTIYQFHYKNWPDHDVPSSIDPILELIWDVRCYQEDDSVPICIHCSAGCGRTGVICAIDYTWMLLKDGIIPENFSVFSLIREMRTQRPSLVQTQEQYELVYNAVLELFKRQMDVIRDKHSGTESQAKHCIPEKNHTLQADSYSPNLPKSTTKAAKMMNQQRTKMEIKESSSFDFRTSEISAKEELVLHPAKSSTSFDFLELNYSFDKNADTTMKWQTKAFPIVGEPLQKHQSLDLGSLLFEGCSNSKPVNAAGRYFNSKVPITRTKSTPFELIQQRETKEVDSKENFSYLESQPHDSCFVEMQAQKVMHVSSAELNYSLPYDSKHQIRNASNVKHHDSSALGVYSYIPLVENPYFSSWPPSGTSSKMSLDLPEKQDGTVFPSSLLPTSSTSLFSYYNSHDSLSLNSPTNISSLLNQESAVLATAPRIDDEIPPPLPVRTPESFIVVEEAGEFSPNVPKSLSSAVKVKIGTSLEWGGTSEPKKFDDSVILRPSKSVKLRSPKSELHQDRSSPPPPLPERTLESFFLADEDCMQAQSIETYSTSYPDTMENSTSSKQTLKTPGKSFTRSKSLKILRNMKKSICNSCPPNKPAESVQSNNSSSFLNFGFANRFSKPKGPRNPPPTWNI
# Plk1 PBD FP: Plk1 (human) PBD binding inhibition. P53350. Plk1 PBD phosphopeptide binding, fluorescence polarization. inhibition, %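 (tested at about 20 µM)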. actives 0.13% (n = 97,000); in the data active = inhibition above about 34%, passing the limit was not always enough
# Pyk2 oligo antag: blocks oligomerization of human Pyk2 in cells; AID 1347419; z-score (the deposit names both 25 µM and 10 µM); actives 0.83% (n = 99,000); Q293 cells, Pyk2 FERM NanoBiT luminescence; active compounds read low; Q14289;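 active = Z-score of -3 or lower, scaled per plate to the spread of control and sample wells; inactive = z-score above -3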;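 also: negative z-score means lost luminescence so less FERM oligomerization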
# PTPN22 inh 2: LYP (human) phosphatase inhibition. Q9Y2R2. recombinant LYP catalytic domain, DiFMUP fluorescence. inhibition, % at 2 µM. actives 0.21% (n = 96,000);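 active = inhibition at 2 µM at or above a set limit, the screen mean plus 3 SD, cut at about 24% in these data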;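 also: 0% = DMSO with enzyme and 100% = enzyme fully blocked by orthovanadate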
# PLK1 confirm: confirmation of human PLK1 kinase inhibitors; shares compounds with PLK1 kinase inh; actives 20% (n = 210); recombinant PLK1 kinase, TR-FRET peptide phosphorylation; inhibition, % at 10 µM; AID 744;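 active = inhibition at or above 50% in each of two repeat confirmation tests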;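 also: 0% = DMSO max control and 100% = H-89 kinase-blocked min control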
# TR-FRET interf: counter-screen for Plk1 inhibitors: compound assay interference | shares compounds with PLK1 kinase inh | Plk1 TR-FRET assay interference, compound added post-reaction | inhibition (interference), % at 10 µM | 210 tested, under 10 active;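 active = both duplicate runs show 50% or greater inhibition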;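 also: 0% = DMSO max control and 100% = H-89 min control inhibited reaction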
# PBD redox DR: generates H2O2 by redox cycling, flagging false Plk1 PBD hits | 120 tested, under 10 active | EC50, µM | redox cycling H2O2 generation, DTT, counter-screen | shares compounds with Plk1 PBD FP; call rule not given here
# * marks the source's active call; other numbers are inactive results; . = no result shown. An excerpt weighted towards active compounds, which were near 1.7% of everything screened.
SMILES,PLK1 kinase inh,PTPN22 act,Plk1 PBD FP,Pyk2 oligo antag,PTPN22 inh 2,others
Cc1cc(C)cc(N2C(=O)NC(=O)/C(=C\c3cccn3-c3ccc(Cl)cc3)C2=O)c1,-5.7,-0.6,-34.4,-3.22*,2.7,
CC1=CC(=O)C2=C(C)CC(O)C3C(C)C(=O)OC3C12 (configuration not stated),-12.5,6.0,7.8,-0.51,-6.6,
O=c1c2ccccc2nc(-c2cccs2)n1-c1ccccc1,-2.5,-11.4,-2.0,-0.39,13.7,
CCN(CC)CCN=Cc1c(O)n(CCC2=CCCCC2)c(=O)[nH]c1=O,-9.2,12.0,2.8,1.12,-15.7,
Cc1ccc(-n2c(O)c(C=NCCN3CCOCC3)c(=O)[nH]c2=O)cc1,-34.5,-1.5,44.1*,-0.05,3.1,PBD redox DR=>50
C=CCn1c(O)c(C(CC)=NC(C)c2ccccc2)c(=O)[nH]c1=O (configuration not stated),-4.8,-2.9,-12.8,-0.85,-0.4,
O=c1[nH]c(=O)n(CCC2=CCCCC2)c(O)c1C=NCc1cccnc1,-4.7,1.7,10.4,-3.19*,-4.2,
CC(=Nc1ccc2c(c1)CCC2)c1c(O)n(C2CCCCC2)c(=O)[nH]c1=O,-13.5,-6.0,-2.5,-0.92,7.0,
C=CCn1c(O)c(C(CC)=Nc2ccc(N(CC)CC)cc2)c(=O)[nH]c1=O,-10.8,0.7,-13.8,0,-3.4,
CCOC(=O)c1c(-n2c(C)cc(C=C3C(=O)NC(=S)NC3=O)c2C)sc2c1CCCC2,-26.7,-24.3,42.4,-1.01,28.9*,
CCSc1cc(C2C(C#N)=C(N)Oc3n[nH]c(C)c32)c(C)o1 (configuration not stated),1.1,-2.1,3.1,-0.17,6.0,
CCN(CC)CCCNC(=O)c1c(O)c2ccccc2n(Cc2ccccc2)c1=O,-6.2,-21.7,-12.0,-0.69,24.4*,
CN(C)C(=O)Oc1ccc(-c2nnco2)cc1,77.9*,.,-7.9,.,.,PLK1 confirm=-11.2;TR-FRET interf=-58.3
O=C(Cn1cnc2sc3c(c2c1=O)CCCC3)NCCC(=O)N1CCC2(CC1)OCCO2,1.9,3.7,-25.7,-0.31,-3.5,
CCN1/C(=C\C=C\C2=[N+](CC)c3ccccc3C2(C)C)C(C)(C)c2ccccc21,52.8*,5.7,-77.4,-3.37*,-3.2,
O=C1C2CCCN2C(c2cccnc2)N1c1ccc(Cl)c(Cl)c1 (configuration not stated),-6.8,9.9,19.7,-3.12*,-12.7,
Cc1cccn2c(=O)c3cc(C(=O)N4CCC5(CC4)OCCO5)n(C)c3nc12,-5.9,12.8,-17.6,1.13,-12.2,
CCCCn1c(O)c(C(C)=NC(C)c2ccccc2)c(=O)[nH]c1=O (configuration not stated),-8.7,-11.4,-19.6,-3.57*,9.7,
CC1C(c2cccs2)=[N+]([O-])C(C)(C(=O)c2ccc(Cl)cc2)N1O (configuration not stated),-7.4,-0.7,32.5,-0.6,5.8,
N#CC1=C(N)Oc2c(c(=O)oc3ccccc23)C1c1ccc(OC(=O)N2CCOCC2)cc1 (configuration not stated),-5.5,.,.,.,.,
COc1ccc(Cn2c(N)c(C(=O)NCc3ccco3)c3nc4ccccc4nc32)cc1,55.0*,-11.2,-18.5,-1.85,11.4,
CCCCn1c(O)c(C(CC)=NC(C)c2ccccc2)c(=O)[nH]c1=O (configuration not stated),0.3,3.1,-13.8,-3.84*,-2.4,
CCn1nc(-c2cccs2)nc2c(=O)n(C)c(=O)nc1-2,.,.,.,-3.33*,.,
FC(F)(F)c1cccc(-n2nnnc2C2(N3CCOCC3)CCCCC2)c1,-6.2,12.7,0.0,-2.29,-8.1,
CCOC(=O)c1c(-n2c(C)cc(/C=C3/C(=O)NC(=O)N(CC)C3=O)c2C)sc2c1CCCC2,-10.6,6.2,-23.8,0.04,-8.4,
COc1ccc(N=C(C)c2c(O)n(C3CCCCC3)c(=O)[nH]c2=O)c(OC)c1,-4.2,-3.7,-32.5,-3.35*,4.8,
